Compound activity: PubChem BioAssay, several laboratories
NALP1 inh: NALP1 inflammasome inhibitors in reconstituted yeast, colorimetric, S. cerevisiae, triplicate retest; S. cerevisiae NALP1/ASC/caspase-1 growth, X-gal OD620, 72 h; AID 2071, 2009; 0.61% of 280,000 active; inhibition, % at 10 µM; in the data active = inhibition mostly above about 24%, no sharp cut-off; inactive = mostly below about 32%
GRIN3A LBD mod: binders of NR3A ligand-binding domain, primary screen, biophysical, differential scanning fluorimetry, uHTS | AID 1259313, 2017 | Tm shift relative to glycine control, % at 25 µM | Glutamate receptor ionotropic, NMDA 3A (GRIN3A) ligand-binding domain | NR3A LBD differential scanning fluorimetry, Tm shift; 0% = protein alone, 100% = glycine-bound protein | 2.5% of 340,000 active;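 active = melting temperature shift of at least 10% of the positive control shift, at one fixed dose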
UBC13 polyUb: UBC13 polyubiquitin chain formation inhibitors, primary screen, biochemical, TR-FRET, uHTS; Ubiquitin-conjugating enzyme E2 N (Homo sapiens), P61088; inhibition, % at 20 µM; 0.47% of 330,000 active; in the data active = inhibition above about 45%, passing the limit was not always enough
Target sequence (P61088 whole entry, looked up): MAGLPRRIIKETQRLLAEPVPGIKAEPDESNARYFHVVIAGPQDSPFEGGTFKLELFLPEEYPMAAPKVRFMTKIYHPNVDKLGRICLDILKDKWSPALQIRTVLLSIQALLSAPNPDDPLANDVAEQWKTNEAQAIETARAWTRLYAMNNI
dFosB act: activators of delta FosB homodimer, primary screen, biochemical, fluorescence polarization, TAMRA-CDK5 oligo, single point. purified delta FosB; percent of positive-control signal above neutral wells. 0.99% of 340,000 active. activation, % at 25 µM;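 active = mean activation above about 17%, with every replicate also reaching it, limit read from the data, passing the limit was not always enough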
Target sequence (P13346 whole entry, looked up): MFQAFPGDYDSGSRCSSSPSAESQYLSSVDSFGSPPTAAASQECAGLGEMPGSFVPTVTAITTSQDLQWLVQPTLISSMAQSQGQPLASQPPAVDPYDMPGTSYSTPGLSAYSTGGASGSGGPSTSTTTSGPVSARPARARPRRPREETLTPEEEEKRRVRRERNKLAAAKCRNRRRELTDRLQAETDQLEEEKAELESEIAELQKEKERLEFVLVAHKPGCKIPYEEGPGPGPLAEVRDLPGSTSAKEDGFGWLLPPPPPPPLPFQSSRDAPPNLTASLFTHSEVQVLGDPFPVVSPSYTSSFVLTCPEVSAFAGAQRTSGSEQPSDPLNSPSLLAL
Yeast superoxide: reduction of superoxide in aged yeast, primary screen, HTS. S. cerevisiae aged cells, superoxide DHE fluorescence; stronger effect = lower value. superoxide response (% of plate mean), % at 10 µM. 0.18% of 330,000 active;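 active = superoxide response under a set limit, about three screen SD below normal, cut at about 65% in these data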;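 also: yeast aged for seven days with compound at 30 °C before DHE staining; 100% = average MFI of all compound-treated wells on the plate with controls excluded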
* hit, by the source's call. Sampled rows, rich in hits. Any-hit rate of the full collection: about 4.3%.

How did COc1cccc(NC(=S)NC(=O)Cc2ccccc2)c1 do in these assays?
GRIN3A LBD mod: 4; UBC13 polyUb: 6; dFosB act: -8; Yeast superoxide: 88

How did Cc1ccc(-n2c(C)cc(C(=O)CN3CCOCC3)c2C)cc1C do in these assays?
NALP1 inh: -1; GRIN3A LBD mod: 18*; UBC13 polyUb: -8; dFosB act: -2; Yeast superoxide: 75

How did Cc1cc(C)cc(NC(=O)/C(C#N)=C/c2cn(CC(=O)NCc3ccco3)c3ccccc23)c1 do in these assays?
NALP1 inh: 7; GRIN3A LBD mod: 3; UBC13 polyUb: -14; dFosB act: 33*; Yeast superoxide: 101

Results for O=C1/C(=C\c2cccc([N+](=O)[O-])c2O)SC(=S)N1Cc1ccccc1 ?
NALP1 inh: 24; GRIN3A LBD mod: 1; dFosB act: -13; Yeast superoxide: 68

Results for COC(=O)[C@]1(C)N[C@H](CN(C)C(=O)Nc2ccc(Cl)cc2)[C@@H]2C(=O)N(C)C(=O)[C@@H]21 ?
GRIN3A LBD mod: 0; UBC13 polyUb: -1; dFosB act: -3; Yeast superoxide: 100

Results for O=C1C=C(c2ccccc2)OC(c2ccccc2)O1 (stereo not given) ?
NALP1 inh: 41*; GRIN3A LBD mod: -4; UBC13 polyUb: -2; dFosB act: -8; Yeast superoxide: 90

How did CCN(CCNC(=O)C1CCN(S(=O)(=O)c2c(C)noc2C)CC1)c1ccccc1 do in these assays?
NALP1 inh: -2; GRIN3A LBD mod: -2; UBC13 polyUb: 1; dFosB act: -3; Yeast superoxide: 93

How did CCOC(=O)c1c(NC(=O)COC(=O)c2cnccn2)sc(C(=O)NC)c1C do in these assays?
GRIN3A LBD mod: -3; UBC13 polyUb: -6; dFosB act: 39*; Yeast superoxide: 109

Results for O=C(/C=C/c1ccccc1)NC(NC(=S)Nc1cccc(Cl)c1)C(Cl)(Cl)Cl (stereo not given) ?
NALP1 inh: 8; GRIN3A LBD mod: 29*; UBC13 polyUb: -16; dFosB act: -1; Yeast superoxide: 97

What do the screens show for `COc1cccc(NC(=O)c2ccc(-c3ccccc3[N+](=O)[O-])o2)c1`?
NALP1 inh: -3; GRIN3A LBD mod: 28*; UBC13 polyUb: -17; dFosB act: -17; Yeast superoxide: 96

What do the screens show for `Cc1cccc(CCN2C(N(C)C)=NC[C@@H]2CC(C)C)c1`?
GRIN3A LBD mod: -2; UBC13 polyUb: 4; dFosB act: 0; Yeast superoxide: 104

Results for CCCCOc1ccc(N(CC(=O)NCc2ccccc2)C(=O)c2csnn2)cc1 ?
NALP1 inh: -6; GRIN3A LBD mod: -2; UBC13 polyUb: -4; dFosB act: -14; Yeast superoxide: 98

What do the screens show for `O=C(CCCOc1ccc(Cl)cc1Cl)N/N=C/c1ccccc1`?
NALP1 inh: 24; GRIN3A LBD mod: 2; UBC13 polyUb: 11; dFosB act: -14; Yeast superoxide: 96

How did Cc1cc(SCC(=O)Nc2ccc(O)cc2)n2ncc(-c3ccccc3)c2n1 do in these assays?
NALP1 inh: 3; GRIN3A LBD mod: 27*; UBC13 polyUb: 13; dFosB act: 3; Yeast superoxide: 98

Results for CN(C)S(=O)(=O)c1ccc(Cl)c(C(=O)Nc2nc3ccccc3[nH]2)c1 ?
NALP1 inh: 9; GRIN3A LBD mod: -2; UBC13 polyUb: 6; dFosB act: -3; Yeast superoxide: 90

How did COc1cc(OC)cc(C(=O)Nc2ccc(C(=O)NCC3CCCO3)cc2)c1 (stereo not given) do in these assays?
NALP1 inh: 0; GRIN3A LBD mod: 0; UBC13 polyUb: -8; dFosB act: -4; Yeast superoxide: 99

How did CC(=O)c1nc2ccccc2n1S(=O)(=O)c1ccc(C)cc1 do in these assays?
NALP1 inh: 28*; GRIN3A LBD mod: -2; UBC13 polyUb: 8; dFosB act: 6; Yeast superoxide: 95

How did Cn1c(=O)cc(C(=O)N/N=C/c2ccc(Cl)cc2)[nH]c1=O do in these assays?
NALP1 inh: -12; GRIN3A LBD mod: 13*; UBC13 polyUb: -30; Yeast superoxide: 129

Results for Nc1nonc1-n1nnc(C(=O)N/N=C/c2ccc(OCc3ccc(F)cc3)cc2)c1COc1ccccc1 ?
GRIN3A LBD mod: 26*; UBC13 polyUb: -5; dFosB act: inconclusive; Yeast superoxide: 112

What do the screens show for `O=C1C=CC(=O)N1CCCCCCCCCCN1C(=O)C=CC1=O`?
GRIN3A LBD mod: -4; dFosB act: 6

What do the screens show for `Cc1c(C)c(C)c(S(=O)(=O)NCCC(=O)N2CCN(Cc3ccc(C#N)cc3)CC2)c(C)c1C`?
GRIN3A LBD mod: 0; UBC13 polyUb: 6; dFosB act: -19; Yeast superoxide: 83

Results for O=C1OCCN1C(=O)[C@H]1[C@H](c2ccc([N+](=O)[O-])cc2)C(c2cccc(Cl)c2)=NN1c1ccccc1 ?
NALP1 inh: 20; GRIN3A LBD mod: 13*; UBC13 polyUb: -20; dFosB act: -8; Yeast superoxide: 104

How did CC(C(=O)N1CCc2ccccc21)N1CCN(c2cccc(C(F)(F)F)c2)CC1 (stereo not given) do in these assays?
NALP1 inh: -9; GRIN3A LBD mod: -5; UBC13 polyUb: 2; dFosB act: -10; Yeast superoxide: 95

Results for COc1ccc2nc(N/C(N)=N/C(=S)Nc3ccccc3)nc(C)c2c1 ?
NALP1 inh: -3; GRIN3A LBD mod: 19*; UBC13 polyUb: -6; dFosB act: 15; Yeast superoxide: 107

How did CCCn1c(/N=C/c2c[nH]c3ccccc23)nc2ccccc21 do in these assays?
NALP1 inh: 3; GRIN3A LBD mod: 6; UBC13 polyUb: 13; dFosB act: -2; Yeast superoxide: 94

How did O=C(CCCO)CCCCCCCCC[C@H]1N[C@H](CO)[C@@H](O)[C@@H]1O do in these assays?
NALP1 inh: 20; GRIN3A LBD mod: -5; UBC13 polyUb: 3; dFosB act: -3; Yeast superoxide: 102

How did CCc1[nH]nc(C(=O)NC2CCCN(Cc3ccccc3F)C2)c1C (stereo not given) do in these assays?
NALP1 inh: 1; GRIN3A LBD mod: 3; UBC13 polyUb: 5; dFosB act: -13; Yeast superoxide: 80

Results for C/C(=N\NC(=O)c1cccc(S(=O)(=O)Nc2cccc(Cl)c2)c1)c1cccs1 ?
NALP1 inh: 35; GRIN3A LBD mod: 14*; UBC13 polyUb: -3; dFosB act: 11; Yeast superoxide: 98

Results for CCCCN1C(=N)N([C@@H](C)CN2CCC[C@H]2CN2C(N)=NC[C@@H]2Cc2ccccc2)C[C@H]1[C@H](C)CC ?
GRIN3A LBD mod: 0; UBC13 polyUb: 19; dFosB act: 7; Yeast superoxide: 111

What do the screens show for `C/C(=N\NC(=O)c1ccc(-n2cnnn2)cc1)c1ccc(Cl)cc1`?
GRIN3A LBD mod: 0; UBC13 polyUb: 3; dFosB act: 3; Yeast superoxide: 100

Results for CCOc1cccc(C(=O)NC(=S)Nc2ccccc2)c1 ?
NALP1 inh: 20; GRIN3A LBD mod: 2; UBC13 polyUb: -6; dFosB act: 1; Yeast superoxide: 87

What do the screens show for `O=[N+]([O-])c1ccc(O)c(-c2nc(-c3ccccc3)c(-c3cccs3)[nH]2)c1`?
NALP1 inh: 3; GRIN3A LBD mod: 30*; UBC13 polyUb: -56; dFosB act: -9; Yeast superoxide: 109

Results for N#CCCN(C(=O)COC(=O)CCc1c[nH]c2ccccc12)c1ccccc1 ?
GRIN3A LBD mod: -1; UBC13 polyUb: 6; dFosB act: -1; Yeast superoxide: 117
